Test [1] in a line: Nuclear factor erythroid 2-related factor 2/antioxidant responsive element (Nrf2/ARE) small molecule agonists: qHTS cell viability counter screen in human keratinocytes (AID 1919968; active = well fitted curve in the direction sought with a large enough effect in the repeat runs; an effect the other way counts as inactive or inconclusive; note: nearly all actives have a fitted effect of over 55% in size; note: potency is the fitted concentration of half-maximal effect). The method, boiled down: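 In human HaCaT keratinocytes stably expressing an ARE-driven luciferase, compound exposure lasted 23 h at 37 C under 5% CO2. Viable cells are quantified with a protease-based fluorogenic reagent (CellTiter-Fluor) read 1 h after addition.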
In general terms: In qHTS, concentration-response curves come from the screen itself.

Test [2] in a line: Nuclear factor erythroid 2-related factor 2/antioxidant responsive element (Nrf2/ARE) small molecule agonists: luciferase reporter gene qHTS assay in human keratinocytes (AID 1919969). Note: nearly all actives have a fitted effect of over 35% in size. Note: potency is the fitted concentration of half-maximal effect. In general terms: Reporter assays use an easily measured gene product as a stand-in for the process of interest.
Test [3] addresses Gonadotropin-releasing hormone receptor (Homo sapiens) (UniProt P30968). The test is described as follows: Human gonadotropin-releasing hormone receptor (GnRHR) small molecule agonists, calcium flux assay in GnRHR-HEK293 cells (AID 1920063). Note: nearly all actives have a fitted effect of over 35% in size. The essentials:
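Intracellular calcium rise is the read-out: engineered human GnRHR HEK293 cells, dye-loaded, are exposed to DMSO-dissolved compounds and fluorescence at Ex/Em 480/540 is tracked for 3 min.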
In general terms: A change in cytosolic calcium serves as a functional read-out for many receptors and channels.

The target of test [4] is KiSS-1 receptor (Homo sapiens) (UniProt Q969F8). The experiment in a line: Human kisspeptin (KISS1R) small molecule agonists, calcium flux assay in KISS1R-HEK293 cells (AID 1920064; active = well fitted curve in the direction sought with a large enough effect in the repeat runs; an effect the other way counts as inactive or inconclusive). The essentials:
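Concentration-response testing used 15 concentrations in triplicate on human KISS1R-expressing HEK293 cells. Calcium-dependent fluorescence (Ex/Em 480/540) was followed kinetically for 3 min after compound transfer.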

Test [5] in a line: G protein-coupled receptor (GPCR) small molecule agonists, calcium flux assay: HEK293 wild type cell line counter screen (AID 1920065). The method, boiled down:
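Fluorescence intensity signals activation. After overnight (18 h) culture and a 1 h calcium dye load at 37 C, compounds are added by pin tool and the plate read at 480/540 nm for 3 min in 1 s steps.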

Test [6] in a line: p53 small molecule agonists, cell-based qHTS assay with human liver microsomes (AID 1963577). The essentials: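 p53RE-bla cells, 4,000/well, compound added after 5 h, with human liver microsomes 0.5 mg/mL and NADPH 0.5 mg/mL final; 16 h at 37 C, then LiveBLAzer 2 h RT, fluorescence.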
The nature of test [7]: p53 small molecule agonists, cell-based qHTS assay with rat liver microsomes (AID 1963578). The method, boiled down: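 p53RE-bla cells, 4,000/well, pre-incubated 5 h, then given compounds plus rat liver microsomes (0.5 mg/mL final) and NADPH (0.5 mg/mL final). Incubation 16 h at 37 C; beta-lactamase reporter read by LiveBLAzer fluorescence after 2 h at room temperature.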

Test [8] can be described thus: p53 small molecule agonists, cell-based qHTS assay with human liver microsomes: qHTS cell viability counter screen (AID 1963579). Note: nearly all actives have a fitted effect of over 45% in size. The essentials: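 p53RE-bla cells, 4,000/well, dosed 5 hours after plating, with human liver microsomes (0.5 mg/mL final) plus NADPH (0.5 mg/mL final), 16 hours at 37 C. Viability read as CellTiter-Glo luminescence after 30 min at room temperature.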

Test [9] is described as follows: p53 small molecule agonists, cell-based qHTS assay with rat liver microsomes: qHTS cell viability counter screen (AID 1963580). Note: nearly all actives have a fitted effect of over 45% in size. Note: potency is the fitted concentration of half-maximal effect. The method, boiled down:
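Rat liver microsome (0.5 mg/mL final) and NADPH (0.5 mg/mL final) co-incubation with compounds for 16 h at 37 C on HCT-116 p53RE-bla cells; cytotoxicity taken from intracellular ATP luminescence.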

Test [10] can be described thus: p53 small molecule agonists, cell-based qHTS assay (AID 1963582; active = well fitted activation curve with a large enough effect in the signal ratio in the repeat runs, not every such curve was filed as active; the % refers to the signal ratio). The essentials: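 After plating, p53RE-bla cells sat 5 h in the incubator; compounds or DMSO vehicle were pinned in; a 16 h incubation at 37 C followed; FRET substrate was added and, 2 h later at RT, fluorescence was measured.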
Test [11] has as its target 5-hydroxytryptamine receptor 2A (Homo sapiens) (UniProt P28223). The test is described as follows: 5-hydroxytryptamine receptor 2A (HTR2A) small molecule antagonists, cell-based qHTS assay (AID 1963586). Note: nearly all actives have a fitted effect of over 45% in size. The essentials:
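CHO cells stably expressing human HTR2A were plated for 18 h at 37 C, then loaded with calcium dye for 1 h. Compounds were preincubated 5 min at room temperature before DOI (4 nM solution) was added. Kinetic fluorescence was read for 3 min.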

Test [12] has the same target. The experiment in a line: 5-hydroxytryptamine receptor 2A (HTR2A) small molecule agonists, cell-based qHTS assay (AID 1963587). Note: nearly all actives have a fitted effect of over 30% in size. The essentials: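 Kinetic calcium-flux fluorescence (2 min, 1 sec intervals) after compound addition in agonist mode. HTR2A-CHO cells were cultured 18 h, then dye-loaded 1 h at 37 C.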
Test [13] deals with Muscarinic acetylcholine receptor M1 (Homo sapiens) (UniProt P11229). The test is described as follows: Cholinergic receptor muscarinic 1 (CHRM1) small molecule agonists, cell-based qHTS assay (AID 1963589). Note: nearly all actives have a fitted effect of over 35% in size. The essentials:
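Fluorescent calcium dye reports M1 activation in stably transfected CHO cells. Compounds, 15 concentrations, added after 1 h dye loading at 37 C; kinetic reading at 1 sec intervals.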

Test [14] can be described thus: cAMP Responsive Elements (CRE) small molecule agonists, cell-based qHTS assay (AID 1963590). The method, boiled down:
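Compound exposure lasted 3 h at 37 C/5% CO2 in CRE-bla HEK 293T cells grown in assay medium with 10% dialyzed FBS and 25 mM HEPES. Reporter signal came from LiveBLAzer B/G FRET substrate, 2 h, room temperature.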

Test [15] can be described thus: cAMP Responsive Elements (CRE) small molecule antagonists, cell-based qHTS assay (AID 1963591; active = well fitted inhibition curve with a large enough effect in the signal ratio in the repeat runs, not every such curve was filed as active; the % refers to the signal ratio). The method, boiled down:
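Stimulation used NKH477 at a final 0.25 uM for 3 h in compound-treated CRE-bla HEK293T cells, seeded 18 h beforehand. Reporter activity was measured with LiveBLAzer B/G FRET substrate after 2 h at room temperature.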

For test [16], the target named is Beta-2 adrenergic receptor (Homo sapiens) (UniProt P07550). The test is described as follows: Adrenergic beta2 receptor (ADRB2) small molecule antagonists, cell-based qHTS assay (AID 1963592). Note: series mostly up to about 92 µM; nearly all actives have a fitted effect of over 50% in size. The essentials: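 Assay format: CHO-ADRB2 cells, 18-20hr seeding at 37C/5% CO2, then compound plus 1nM isoproterenol agonist mix for 0.5hr RT. Homogeneous time-resolved fluorescence cAMP detection after 1hr, expressed as 665/615 nm ratio.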

In test [17] the target is D(2) dopamine receptor (Homo sapiens) (UniProt P14416). The test is described as follows: Dopamine D2 receptor (DRD2) small molecule agonists, cell-based qHTS assay (AID 1963594). Note: nearly all actives have a fitted effect of over 35% in size. The essentials:
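cAMP accumulation in DRD2-HEK293 cells measured by HTRF after 1 h detection; compounds added 10 min before NKH477 (200nM […]) forskolin-analogue stimulation, 30 min at room temperature, with Ro20-1724 present at 0.1 mM final.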

Test [18] has the same target. The test is described as follows: Dopamine D2 receptor (DRD2) small molecule antagonists, cell-based qHTS assay (AID 1963595; active = well fitted inhibition curve with a large enough effect in the signal ratio in the repeat runs, with a control signal flat; the % refers to the signal ratio). The essentials: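 Human DRD2 antagonist qHTS measuring cAMP by HTRF. The cells are exposed to compound for 10 min, then to NKH477 (200 nM) and quinpirole (12 nM) for 30 min at RT, with Ro20-1724 (0.1 mM) present throughout.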
The target in test [19] is Muscarinic acetylcholine receptor M1 (Homo sapiens) (UniProt P11229). The experiment in a line: Cholinergic receptor muscarinic 1 (CHRM1) small molecule antagonists, cell-based qHTS assay (AID 1963588). Note: nearly all actives have a fitted effect of over 40% in size. The method, boiled down: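 Compounds were tested at 15 concentrations in three independent runs. Dye-loaded CHRM1-CHO cells were exposed 5 min at room temperature before stimulation by acetylcholine added at 50nM. Intracellular calcium was read kinetically on FDSS for 3 min.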

Unmarked numbers belong to inactive results. Inconclusive results are not listed. The source made the active and inactive calls. Unless noted, calls come from the whole dose curve.

Chain of KiSS-1 receptor (Homo sapiens) (Q969F8 whole entry, looked up): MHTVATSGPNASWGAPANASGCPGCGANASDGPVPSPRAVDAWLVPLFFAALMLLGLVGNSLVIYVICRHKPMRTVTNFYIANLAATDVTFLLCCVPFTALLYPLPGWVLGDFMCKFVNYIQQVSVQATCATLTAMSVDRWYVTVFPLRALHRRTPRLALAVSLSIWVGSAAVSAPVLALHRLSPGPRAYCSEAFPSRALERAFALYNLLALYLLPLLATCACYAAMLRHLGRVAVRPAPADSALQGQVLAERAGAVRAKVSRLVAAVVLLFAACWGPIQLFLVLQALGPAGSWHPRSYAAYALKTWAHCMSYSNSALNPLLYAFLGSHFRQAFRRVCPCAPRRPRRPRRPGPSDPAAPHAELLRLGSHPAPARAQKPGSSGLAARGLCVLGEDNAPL
Chain of Muscarinic acetylcholine receptor M1 (Homo sapiens) (P11229 whole entry, looked up): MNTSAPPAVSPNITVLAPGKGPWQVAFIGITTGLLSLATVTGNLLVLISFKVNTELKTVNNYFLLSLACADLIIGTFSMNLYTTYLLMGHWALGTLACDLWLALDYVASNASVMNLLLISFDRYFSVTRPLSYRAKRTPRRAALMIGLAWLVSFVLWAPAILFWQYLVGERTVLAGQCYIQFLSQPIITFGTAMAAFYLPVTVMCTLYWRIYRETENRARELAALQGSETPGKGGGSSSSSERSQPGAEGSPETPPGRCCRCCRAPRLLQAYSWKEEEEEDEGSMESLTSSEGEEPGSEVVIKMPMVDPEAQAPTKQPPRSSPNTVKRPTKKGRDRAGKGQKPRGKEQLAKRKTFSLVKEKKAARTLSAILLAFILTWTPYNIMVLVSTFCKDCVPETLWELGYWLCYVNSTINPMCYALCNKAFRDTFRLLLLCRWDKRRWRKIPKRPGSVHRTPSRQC
Chain of Gonadotropin-releasing hormone receptor (Homo sapiens) (P30968 whole entry, looked up): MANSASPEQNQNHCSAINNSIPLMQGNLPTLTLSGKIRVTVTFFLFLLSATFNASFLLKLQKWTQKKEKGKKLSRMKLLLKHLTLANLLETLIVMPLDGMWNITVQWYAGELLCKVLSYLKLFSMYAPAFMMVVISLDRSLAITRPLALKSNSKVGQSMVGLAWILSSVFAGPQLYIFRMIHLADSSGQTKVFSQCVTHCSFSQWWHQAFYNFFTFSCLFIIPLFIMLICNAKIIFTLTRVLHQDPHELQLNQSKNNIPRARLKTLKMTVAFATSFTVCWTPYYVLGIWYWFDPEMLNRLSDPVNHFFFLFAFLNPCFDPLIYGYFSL
Chain of 5-hydroxytryptamine receptor 2A (Homo sapiens) (P28223 whole entry, looked up): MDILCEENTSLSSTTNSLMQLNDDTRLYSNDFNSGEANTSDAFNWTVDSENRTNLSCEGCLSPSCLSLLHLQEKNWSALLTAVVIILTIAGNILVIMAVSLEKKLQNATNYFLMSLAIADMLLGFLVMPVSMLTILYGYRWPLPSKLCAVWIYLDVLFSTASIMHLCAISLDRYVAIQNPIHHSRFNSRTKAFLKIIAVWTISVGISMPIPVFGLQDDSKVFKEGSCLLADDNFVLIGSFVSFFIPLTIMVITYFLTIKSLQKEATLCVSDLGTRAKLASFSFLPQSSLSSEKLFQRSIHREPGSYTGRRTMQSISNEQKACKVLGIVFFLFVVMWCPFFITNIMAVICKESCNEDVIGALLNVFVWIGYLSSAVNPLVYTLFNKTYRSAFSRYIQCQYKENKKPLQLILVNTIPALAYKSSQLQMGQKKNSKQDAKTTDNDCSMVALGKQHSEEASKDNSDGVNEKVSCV
Chain of D(2) dopamine receptor (Homo sapiens) (P14416 whole entry, looked up): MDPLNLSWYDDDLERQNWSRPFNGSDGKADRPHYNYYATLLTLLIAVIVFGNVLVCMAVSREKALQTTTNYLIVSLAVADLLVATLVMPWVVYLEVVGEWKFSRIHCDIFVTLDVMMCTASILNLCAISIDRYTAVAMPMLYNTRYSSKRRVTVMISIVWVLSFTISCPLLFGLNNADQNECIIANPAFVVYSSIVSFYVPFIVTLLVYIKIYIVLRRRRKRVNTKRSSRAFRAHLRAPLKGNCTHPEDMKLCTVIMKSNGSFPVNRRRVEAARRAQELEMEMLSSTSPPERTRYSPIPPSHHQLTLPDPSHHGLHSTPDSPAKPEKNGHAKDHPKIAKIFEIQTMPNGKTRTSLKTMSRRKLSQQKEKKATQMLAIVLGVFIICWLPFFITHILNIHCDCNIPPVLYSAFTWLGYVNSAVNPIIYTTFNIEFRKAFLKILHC
Chain of Beta-2 adrenergic receptor (Homo sapiens) (P07550 whole entry, looked up): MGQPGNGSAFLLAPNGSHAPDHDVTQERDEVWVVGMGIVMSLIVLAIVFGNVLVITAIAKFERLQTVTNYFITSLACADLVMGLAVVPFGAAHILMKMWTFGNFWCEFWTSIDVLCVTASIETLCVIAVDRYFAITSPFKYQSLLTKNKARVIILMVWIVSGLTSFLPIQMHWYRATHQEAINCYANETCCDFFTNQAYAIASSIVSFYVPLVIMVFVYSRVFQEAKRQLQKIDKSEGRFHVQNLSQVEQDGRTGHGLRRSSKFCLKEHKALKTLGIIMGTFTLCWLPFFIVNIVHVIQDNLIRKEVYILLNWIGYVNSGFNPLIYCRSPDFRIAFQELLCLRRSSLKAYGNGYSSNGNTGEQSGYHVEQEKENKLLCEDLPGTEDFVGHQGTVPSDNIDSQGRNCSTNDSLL

In the case of `ClCCl`, the Potency entry in test [1], in [2], in [3], in test [6], in test [7] and in test [8] was “inactive” throughout. For the same compound, the Potency entry in test [9], in test [10], in test [11], in test [12], in [13] and in test [14] was “inactive” in each case. Moreover, the Potency entry in test [15], in [16], in [17] and in test [18] was “inactive” in each case. For the same compound, the outcome in [4] and in [5] was inactive.
For the compound `O=c1cccccc1O`, the Potency in [1] is 44.1 µM (active); in [2], 24.8 µM (active); in [9] it was 29.4 µM (active). For the same compound, the Potency result in test [3], in test [6], in test [7], in test [8], in [10] and in test [11] was “inactive” in each case. In addition, the Potency entry in test [12], in test [19], in [13], in [14], in test [15] and in test [17] was “inactive” throughout. In test [18], the Potency entry is “inactive”. Also, the result in test [4] and in test [5] was inactive.
For the compound `C=C(C)c1ccccc1`, the Potency result in [1], in test [2], in [3], in test [6], in [7] and in test [8] was “inactive” each time. In addition, the Potency result in [9], in test [10], in [11], in [12], in test [19] and in test [14] was “inactive” throughout. Also, the Potency result in test [15], in [16], in test [17] and in test [18] was “inactive” throughout. Also, the result in test [4] and in [5] was inactive.
As for `CCOC(=O)[C@H](CCc1ccccc1)N[C@@H](C)C(=O)N(CC(=O)O)C1Cc2ccccc2C1`, the Potency entry in [1], in [2], in test [3], in test [6], in test [7] and in test [8] was “inactive” in each case. The Potency result in test [9], in test [10], in [11], in test [12], in test [19] and in test [13] was “inactive” each time. Further, the Potency entry in test [16] and in test [18] was “inactive” in each case. Also, the outcome in [4] and in test [5] was inactive.
For `C=CC(=O)OCCOCCOCC`, the Potency result in [1], in [2], in [3], in test [6], in test [7] and in test [8] was “inactive” each time. The Potency result in [9], in test [10], in [11], in test [12], in test [19] and in [14] was “inactive” each time. Further, the Potency result in test [15], in test [16], in test [17] and in test [18] was “inactive” throughout. In addition, the outcome in [4] and in test [5] was inactive.
On to `CC(C)(C)C(=O)/C=C/c1ccc(Cl)cc1`, for which the Potency entry in test [1], in [3], in [6], in [7], in test [8] and in [9] was “inactive” in each case. Moreover, the Potency result in [10], in [11], in test [12], in test [19], in test [13] and in test [15] was “inactive” throughout. In addition, the Potency result in test [16], in test [17] and in test [18] was “inactive” each time. The Potency in test [2] was 54.5 µM (active). In addition, the outcome in test [4] and in [5] was inactive.
Turning to `CC(C)(C)C(=O)OCOC(=O)[C@@H]1N2C(=O)[C@@H](NC(=O)[C@H](N)c3ccccc3)[C@H]2SC1(C)C`, the Potency entry in [1], in test [2], in [3], in [6], in test [7] and in test [8] was “inactive” throughout. Moreover, the Potency result in test [9], in [10], in test [11], in [12], in test [19] and in test [13] was “inactive” each time. Further, the Potency entry in test [16], in [17] and in test [18] was “inactive” in each case. Also, the result in [4] and in test [5] was inactive.

The values above are taken from PubChem BioAssay (Tox21).
